The campaign covered roughly 310,000 compounds. About 14,000 (4.5%) showed an effect of 50% or more. Effects have a minus sign here. For the sample, strong results were picked, then their nearest neighbours and some compounds at random.
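Note: peak tail current of the secondary pulse compared with the same well before compound.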

Sequence of human ether-à-go-go-related gene (hERG) potassium channel (Q12809 whole entry, looked up): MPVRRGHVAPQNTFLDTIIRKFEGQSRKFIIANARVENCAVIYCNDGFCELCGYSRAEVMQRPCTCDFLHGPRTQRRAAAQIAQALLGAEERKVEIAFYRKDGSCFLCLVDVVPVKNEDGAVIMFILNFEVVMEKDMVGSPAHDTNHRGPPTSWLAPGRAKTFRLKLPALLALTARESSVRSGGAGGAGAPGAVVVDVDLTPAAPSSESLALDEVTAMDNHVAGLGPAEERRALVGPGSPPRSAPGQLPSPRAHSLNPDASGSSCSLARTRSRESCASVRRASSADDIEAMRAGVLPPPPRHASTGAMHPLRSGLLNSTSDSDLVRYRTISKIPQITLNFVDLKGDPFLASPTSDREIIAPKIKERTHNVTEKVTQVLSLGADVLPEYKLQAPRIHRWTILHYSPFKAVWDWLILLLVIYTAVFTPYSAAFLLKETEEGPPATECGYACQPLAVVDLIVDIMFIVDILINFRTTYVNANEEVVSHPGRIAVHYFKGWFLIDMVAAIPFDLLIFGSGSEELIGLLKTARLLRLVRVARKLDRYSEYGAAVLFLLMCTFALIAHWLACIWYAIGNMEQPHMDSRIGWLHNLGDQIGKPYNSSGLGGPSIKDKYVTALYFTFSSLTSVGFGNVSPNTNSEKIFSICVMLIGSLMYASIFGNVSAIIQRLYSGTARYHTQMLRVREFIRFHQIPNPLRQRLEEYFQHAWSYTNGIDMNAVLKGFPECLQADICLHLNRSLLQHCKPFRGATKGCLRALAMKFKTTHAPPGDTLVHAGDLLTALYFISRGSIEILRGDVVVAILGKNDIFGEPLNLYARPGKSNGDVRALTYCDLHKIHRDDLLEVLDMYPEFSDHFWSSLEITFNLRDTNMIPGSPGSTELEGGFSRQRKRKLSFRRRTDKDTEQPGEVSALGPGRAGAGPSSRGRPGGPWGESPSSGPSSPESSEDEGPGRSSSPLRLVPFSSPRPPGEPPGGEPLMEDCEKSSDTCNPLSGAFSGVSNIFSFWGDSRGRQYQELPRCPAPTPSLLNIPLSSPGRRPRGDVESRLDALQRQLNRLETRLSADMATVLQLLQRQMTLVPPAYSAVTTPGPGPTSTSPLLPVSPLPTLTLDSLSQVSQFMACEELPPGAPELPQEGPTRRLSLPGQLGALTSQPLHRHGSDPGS

This assay has as its target human ether-à-go-go-related gene (hERG) potassium channel (human, UniProt Q12809). In words: primary screen, population patch clamp on CHO cells stably expressing hERG; higher = less effect of the substance.
For `COC(=O)C1=C2c3[nH]c4ccccc4c3CCN2C(=O)CC1`, the “hERG current change (%, negative = inhibition) at 10uM” value is on record as -23.1%.
To `Cc1cc(C)cc(-n2ncc3c2CCCC3NC(=O)C2(C(N)=O)CC2)c1` (stereo not shown) belongs 13.7%.
To `Cc1ccccc1CNC(=O)C1CCCN(c2nnc(C)c3c(C)n(-c4ccccc4)nc23)C1` (stereo not shown) belongs -5.38%; to `CC(C)(C)OC(=O)NCCCC1=CC2=CC(=O)C(C)(OC(=O)c3ccco3)C(=O)C2=CO1` (stereo not shown), 5.99%.
With `Cn1nccc1C(=O)N1CCOCC1` the figure was 5.59%.
`COc1cc(NC(=O)C(c2ccccc2)c2ccccc2)c(C(=O)O)cc1OC`: the “hERG current change (%, negative = inhibition) at 10uM” value amounted to 16.7%.
With `Cc1ccccc1-n1ncc2c1CC(C)(C)CC2NC(=O)c1ccncc1` (stereo not shown) the figure was -47.4%.
With `CC(=O)c1cccc(OCC(=O)N2CCN(CC(=O)Nc3cccc(F)c3)CC2)c1` the figure was -42.2%; with `Br.O=C(CN1CCCCC1)c1cccc(Br)c1`, 7.58%; with `Cc1ccc(C)c(SCC(=O)NNC(=O)c2ccccc2)c1`, 9.78%.
As to `Cc1nc(NCc2ccco2)c2c3c(sc2n1)CCC3`, the “hERG current change (%, negative = inhibition) at 10uM” value is reported as -24.3%.
For the compound `COc1ccc(NC(=O)CC2SC(=N)N(c3ccccc3)C2=O)c(OC)c1` (stereo not shown), the “hERG current change (%, negative = inhibition) at 10uM” value was found to be 29.4%.
To `C[n+]1c2n(c3ccccc31)N=C(c1ccccc1)CS2.[Br-]` belongs -47.3%; to `CN(C)c1ccc(NC(=O)C2C3C=CC(C3)C2C(=O)O)cc1` (stereo not shown), 7.65%; to `COC(=O)CNC(=O)c1ccc(C)s1`, -0.614%.
With `COC(=O)C1=C(N)Oc2cc(N(C)C)ccc2C1c1ccccc1OC` (stereo not shown) the figure was -84.3%; with `CCC1=NN2C(=N)/C(=C\c3cccn3-c3ccc(C)cc3C)C(=O)N=C2S1`, -5.33%; with `Cc1ccc(C2=NN(C(=O)c3ccccc3F)C(c3ccccc3F)C2)cc1` (stereo not shown), 19%.
With `O=C(C[n+]1cc(-c2ccccc2)n2c1CCC2)Nc1nc(-c2ccc(F)cc2)cs1.[Cl-]` the figure was -20.3%.
Take `COc1ccc(NC(=O)CN2CCN(Cc3ccc4c(c3)OCO4)CC2)cc1OC.O=C(O)C(=O)O`: the “hERG current change (%, negative = inhibition) at 10uM” value amounted to -17.4%.
With `CCn1nc(C)c(CN2CCN(Cc3ccc(OC)c(C)c3C)C(CCO)C2)c1C` (stereo not shown) the figure was -45.8%; with `CCC(C)[C@H](NC(=O)OC(C)(C)C)C(=O)N/N=C/c1ccc2cc(OC)ccc2n1` (stereo partly shown), -13.7%.
To `CCCn1c(=N)c(C(=O)NCc2ccc3c(c2)OCO3)cc2c(=O)n3cccc(C)c3nc21` belongs -76.5%.
To `COCCNC(=O)COc1ccc(Br)cc1Cl` belongs 10.4%; to `CCCCOC(=O)c1ccc(NC(=O)/C=C/c2cccs2)cc1`, -17.1%.
For `CC(C)C[C@H]1C(=O)N2CCC[C@H]2[C@]2(O)O[C@](NC(=O)C3C=C4c5cccc6[nH]c(Br)c(c56)C[C@H]4N(C)C3)(C(C)C)C(=O)N12.CS(=O)(=O)O` (stereo partly shown), the “hERG current change (%, negative = inhibition) at 10uM” value is 20.4%.
To `CC(=O)Nc1ccc2c(c1)ncn2-c1ccccc1` belongs 3.72%.
With `COc1ccc(Cl)cc1NC(=O)CN1CCN(S(=O)(=O)N2CCOCC2)CC1` the figure was -55.9%.
To `CN1C(=O)C(CC(=O)Nc2ccccc2F)N(NC(=O)c2ccc(Br)cc2)C1=S` (stereo not shown) belongs 6.5%.
For the compound `Cc1ccc(C(=O)N2CC(=O)Nc3ccc(F)cc3C2c2ccccc2)cc1` (stereo not shown), the “hERG current change (%, negative = inhibition) at 10uM” value is -4.56%.
With `CC(C)Cn1c(N)c(C(=O)COC(=O)c2ccc3ccccc3n2)c(=O)n(C)c1=O` the figure was -59.9%; with `CC(=O)Nc1ccc(S(=O)(=O)N2CCN(Cc3cccs3)CC2)cc1.O=C(O)C(=O)O`, -7.69%.
To `O=[N+]([O-])c1ccc(N(c2ccccc2)c2ccccc2)cc1` belongs 4.46%; to `O=C(C[n+]1cccc2ccccc21)c1ccccc1.[Br-]`, -1.84%; to `Br.O=C(CN1C2=NCCN2c2ccccc21)c1ccc(Br)cc1`, -67.6%.
To `Cc1ccccc1S(=O)(=O)Cc1ccc(C(=O)NCCc2ccccc2)o1` belongs -30.6%; to `Br.c1ccc(CN2CCC(N=C3NN=C(c4ccc5c(c4)OCCO5)CS3)CC2)cc1`, -43.1%; to `Cc1nn(-c2ccccc2)c2c1C1(C(=O)Nc3ccccc31)N1C(=N2)Sc2ccccc21` (stereo not shown), 0.952%.
For `N#Cc1ccccc1OCC(=O)N(Cc1nnc(-c2ccccc2Cl)o1)C1CC1`, the “hERG current change (%, negative = inhibition) at 10uM” value is reported as -48.7%.
With `CCCOc1ccc(Cn2c(O)cc(=O)[nH]c2=O)cc1` the figure was 14.1%; with `CN(C)c1ccc(/C=C(/NC(=O)c2ccccc2)C(=O)NCCN2CCOCC2)cc1`, 4.15%; with `Cc1ccc(N2CCN(c3cc(C)nc4nc(C)nn34)CC2)c(C)c1`, -72.6%.
With `Cc1ccc(OCC(=O)NCCNC(=O)COc2ccc(C)cc2)cc1` the figure was 9.34%; with `CCC1=Nc2cc(C(=O)O)ccc2Sc2ccccc21`, 21.2%.
With `CC(C)C(NC(=O)c1ccccc1NC(=O)c1ccco1)C(=O)O` (stereo not shown) the figure was -14.1%; with `O=C(Nc1nccs1)C1CCN(S(=O)(=O)c2ccc(F)cc2)CC1`, 2.1%; with `CSc1cccc(N2CC(C(=O)NCCC3=CCCCC3)CC2=O)c1` (stereo not shown), 14.1%.
Consider `O=C1N=C(N2CCCC2C(=O)O)S/C1=C\c1ccco1` (stereo not shown), for which the “hERG current change (%, negative = inhibition) at 10uM” value is 35%.
To `C=C(C)Cn1c(-c2ccccc2)nc2ccccc21` belongs -64.9%; to `Cc1cc(CNC(=O)c2ccc(C)c([N+](=O)[O-])c2)c2ccccc2n1`, 8.05%.
With `COc1ccc(CCN(Cc2nc(-c3ccccc3)no2)Cc2nc(-c3ccccc3)no2)cc1OC` the figure was -3.37%; with `COc1cc(C(=O)Nc2ccc(-c3nnc(-c4ccco4)o3)cc2)cc(OC)c1OC`, -3.23%.
With `CC(C)(C)[C@H]1C=C(C(=O)N2CCN(Cc3ccc4c(c3)OCO4)CC2)O[C@@H](OCc2ccc(CO)cc2)C1` the figure was -33.7%; with `COc1ccc(C(=O)NC(C)c2nnc(SCC(=O)NC3CCCC3)n2C)cc1` (stereo not shown), 4.98%.
As to `COc1ccccc1NC(=O)COC(=O)C1CCN(/C=C/C(=O)C(F)(F)F)CC1`, the “hERG current change (%, negative = inhibition) at 10uM” value is given as -49.6%.
To `O=c1[nH]c(NCCO)nc2c1C1(CCCCC1)Cc1ccccc1-2` belongs 7.03%.
On to `CCOC(=O)C1CCCN(CCC(=O)Nc2ccc(C)c(C)c2)C1.Cl` (stereo not shown), for which the “hERG current change (%, negative = inhibition) at 10uM” value is reported as -44.8%.
Consider `O=C(/C=C/c1ccco1)Nc1cccc2cccnc12`, for which the “hERG current change (%, negative = inhibition) at 10uM” value was -1.87%.
On to `COc1ccc(OCc2n(CC(=O)OC3CC(C)CCC3C(C)C)c3ccccc3[n+]2C)cc1.[Cl-]` (stereo not shown), for which the “hERG current change (%, negative = inhibition) at 10uM” value is -76.4%.
As to `O=C(c1nc2ccc(Cl)cn2c1CN1CCCC1)N1CCc2ccccc2C1`, the “hERG current change (%, negative = inhibition) at 10uM” value was -10.6%.
To `O=C(Nc1ccc(Cl)c(C(F)(F)F)c1)NC1CC2CCCC(C1)N2C1CC1` (stereo not shown) belongs -10.1%; to `Cc1ccc(NC(=O)CSc2nc3ccccc3c3nc(CCc4c(C)n[nH]c4C)nn23)cc1F`, -11.7%.
With `COc1ccc(CCN2C(=O)C(Oc3ccccc3C)C2c2ccc3c(c2)OCO3)cc1` (stereo not shown) the figure was -42.3%; with `CS(=O)(=O)Nc1ccc(C2=NN(S(=O)(=O)c3ccccc3)C(c3cccs3)C2)cc1` (stereo not shown), -70.3%; with `O=C(c1cccs1)N(Cc1cccc(F)c1)C1CCS(=O)(=O)C1` (stereo not shown), -14.9%.
For `COc1ccc(OCC(=O)Nc2nnc(C)s2)cc1`, the “hERG current change (%, negative = inhibition) at 10uM” value was 9.71%.
As to `O=C(NCC(c1cccnc1)N1CCN(c2ccc(F)cc2)CC1)c1ccc2c(c1)OCO2` (stereo not shown), the “hERG current change (%, negative = inhibition) at 10uM” value is reported as -65.3%.
To `O=C(NCCCCCc1nc2ccccc2[nH]1)c1ccccc1Cl` belongs -6.43%; to `Cc1ccc(NC(=O)c2ccc(OC(=O)c3cc4ccccc4o3)cc2)cc1`, 8.66%.
To `Cc1sc2nc(CSc3ccccc3)nc(NCCN(C)C)c2c1C` belongs -72.2%; to `COc1ccc(SCC(=O)Nc2ccc(N3CCN(C)CC3)c(F)c2)cc1`, -49.7%; to `CCCn1c(N)c(C(=O)CSc2n[nH]c(-c3ccc(C)cc3)n2)c(=O)[nH]c1=O`, 22.2%.
With `OCCC1CN(Cc2nc3ccccc3s2)CCN1CCc1ccccc1` (stereo not shown) the figure was -77.7%; with `OC(COc1ccc(F)cc1Cl)CN1CCC(Cc2ccccc2)CC1` (stereo not shown), -84.6%.
Turning to `O=C(NCc1ccco1)C1CC(c2ccc(Cl)c(Cl)c2)=NO1` (stereo not shown), the “hERG current change (%, negative = inhibition) at 10uM” value turned out to be 8.51%.
`CCCCn1c2ccc(F)cc2c2nnc(SCCN3CCOCC3)nc21`: the “hERG current change (%, negative = inhibition) at 10uM” value is on record as -55.4%.
Consider `COc1ccc(OC)c(CNCCc2ccc(OC)c(OC)c2)c1.O=C(O)C(=O)O`, for which the “hERG current change (%, negative = inhibition) at 10uM” value is on record as 5.38%.
Consider `COC(=O)c1sccc1NC(=O)CC1NCCNC1=O` (stereo not shown), for which the “hERG current change (%, negative = inhibition) at 10uM” value is reported as 0.0435%.
With `CCOC(=O)c1c(-c2ccc(C)cc2)csc1NC1=NS(=O)(=O)c2ccccc21` the figure was -1.41%; with `Cc1ccc(NC(=O)CSCC(=O)OCc2cc(=O)oc3cc(O)ccc23)c(C)c1`, -53.2%.
To `COc1ccccc1OCC(O)Cn1c(=N)n(Cc2ccccc2)c2ccccc21.Cl` (stereo not shown) belongs -71%; to `O=C1N=C(N2CCN(c3cccc4ccccc34)CC2)S/C1=C/c1cccs1`, 11.9%; to `CCc1ccc(CN2CCC(n3nccc3NC(=O)c3ccccc3)CC2)o1`, -36%.
Consider `S=C(NCCCN1CCOCC1)Nc1ccc(-c2nc3ccccc3[nH]2)cc1`, for which the “hERG current change (%, negative = inhibition) at 10uM” value is -11.7%.
In the case of `CC(=O)c1c(C)[n+]([O-])c2ccc3c(non3O)c12`, the “hERG current change (%, negative = inhibition) at 10uM” value was 13.6%.
Take `O=C(Nc1ccc(SC(F)F)cc1)C1CC(=O)N(Cc2ccccc2)C1` (stereo not shown): the “hERG current change (%, negative = inhibition) at 10uM” value came to -48%.
With `NNC(=O)c1sc2nc(N3CCOCC3)c3c(c2c1N)CCCC3` the figure was 11%.
With `Cc1cc(C)cc(C(=O)Nc2ccc(N3CCN(S(C)(=O)=O)CC3)cc2)c1` the figure was 15.7%.

These data come from publication PMC4336329 (PLoS ONE, 2015).
